Bioassay records as filed in PubChem BioAssay.
Sfp inh – qHTS Assay for Inhibitors of Bacillus subtilis Sfp phosphopantetheinyl transferase (PPTase). Biochemical Sfp PPTase activity, qHTS. Potency, µM, hits mostly inhibitors. 310,000 tested, 3.5% active;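 also: the enzyme is Sfp with the accession as filed and its product quenches rhodamine fluorescence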
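After 15 min at room temperature with compound, 15 nM Sfp received 5 uM rhodamine-CoA plus 12.5 uM BHQ-2-ybbR (50 mM Hepes pH 7.6, 10 mM MgCl2). Rate came from the fluorescence difference over 30 min, ex 525/em 598 nm.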
JMJD2E inh – qHTS Assay for Inhibitors of Human Jumonji Domain Containing 2E (JMJD2E) | 230,000 tested, 1.6% active | Potency, µM (top dose mostly 57.1 µM), most hits filed as inhibitors | JMJD2E catalytic domain, FDH-coupled NADH fluorescence (FDH is formaldehyde dehydrogenase) | Lysine-specific demethylase 4E (Homo sapiens), B2RXH2 | AID 2147, 2009; active = well fitted inhibition curve with a large enough effect, not every such curve was filed as active; inconclusive = small, poorly fitted or top-dose-only effect, or another doubt; inactive = no such curve, though single readings can be large or run the other way; also: nearly all actives have a fitted effect of over 50% in size
LMNA splice mod – qHTS Assay for Modulators of Lamin A Splicing; HeLa LMNA splicing GFP/RFP minigene ratio, 48 h; Potency, µM (highest dose often 46.1 µM), most hits filed as inhibitors; 200,000 tested, 0.01% active; AID 1487, 2009; active = well fitted inhibition curve with a large enough effect in the signal ratio, with a control signal flat, not every such curve was filed as active; inconclusive = small, poorly fitted or top-dose-only effect, or effect the other way, or a change in a side signal; the % refers to the signal ratio
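Read-out is the ratio of GFP to DsRed2 object intensity, acquired by 488 nm laser-scanning cytometry on HeLa lamin A-EGFP minigene reporter cells. Compound incubation 48 hrs at 37 °C in Opti-MEM with 2% FBS; DMSO 0.5% final.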
miR-21 act – qHTS Assay for Modulators of miRNAs and/orActivators of miR-21; HeLa miR-21 FLuc reporter, luciferase, 48 h; Potency, µM (titrated, usually from 38.3 µM), usual class: activators; 340,000 tested, under 10 active; AID 2288, 2010;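 also: miR-21 action dims this reporter so a rising signal means less miR-21 action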
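Luminescence from a firefly luciferase reporter carrying a miR-21 binding site downstream, stably expressed under a CMV promoter in HeLa cells that make miR-21 endogenously, reports miRNA modulation after 48 h compound exposure up to approximately 40uM final.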
G9a block – qHTS Assay for Inhibitors of Histone Lysine Methyltransferase G9a; Histone-lysine N-methyltransferase EHMT2 (Homo sapiens), Q96KQ7; G9a H3K9 monomethylation, AlphaScreen, 2 h; Potency, µM (series often up to 102 µM), actives largely listed as inhibitors; 350,000 tested, 8.8% active; AID 504332, 2011; also: nearly all actives have a fitted effect of over 75% in size
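Step 1: enzyme (final 20 nM) with compound, 15 min RT. Step 2: substrate peptide 500 nM and SAM 20 uM, 2 h RT. Step 3: anti-H3K9me1 antibody and AlphaScreen beads, 10 min, then plate read.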
ALDH1A1 inh – qHTS Assay for Inhibitors of Aldehyde Dehydrogenase 1 (ALDH1A1); Purified ALDH1A1, NADH fluorescence, propionaldehyde substrate; Potency, µM (doses to about 75.3 µM), hits mostly inhibitors; 220,000 tested, 7.3% active; AID 1030, 2008; active = well fitted inhibition curve with a large enough effect, not every such curve was filed as active; inconclusive = small, poorly fitted or top-dose-only effect, or another doubt; inactive = no such curve, though single readings can be large or run the other way
Target sequence (P00352 whole entry, looked up): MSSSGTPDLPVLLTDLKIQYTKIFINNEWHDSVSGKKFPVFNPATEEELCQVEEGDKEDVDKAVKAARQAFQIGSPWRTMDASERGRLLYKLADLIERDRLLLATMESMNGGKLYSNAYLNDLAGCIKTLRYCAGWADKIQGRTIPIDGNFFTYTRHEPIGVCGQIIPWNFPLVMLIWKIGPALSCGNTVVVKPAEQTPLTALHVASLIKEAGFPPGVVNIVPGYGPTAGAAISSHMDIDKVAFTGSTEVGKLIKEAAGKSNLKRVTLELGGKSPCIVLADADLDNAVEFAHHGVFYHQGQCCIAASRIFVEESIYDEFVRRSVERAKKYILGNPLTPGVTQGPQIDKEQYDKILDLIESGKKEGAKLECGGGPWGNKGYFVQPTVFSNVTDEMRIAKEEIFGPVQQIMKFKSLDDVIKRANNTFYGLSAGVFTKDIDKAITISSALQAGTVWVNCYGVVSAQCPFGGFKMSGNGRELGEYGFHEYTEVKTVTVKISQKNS
Numbers stand for hits; 0 = inactive; ? = inconclusive; - = no result shown; ! = a repeat was not active; [ ] = dose if it differs, or a comment. A selection: hits, their analogues and other compounds. The true share with any hit is near 13%. Unless noted, calls follow the shape of the dose curve; as a rule, active = well fitted curve in the direction sought with a large enough effect; inconclusive = small, poorly fitted or top-dose-only effect, or another doubt; inactive = no such curve, though single readings can be large; an effect the other way counts as inactive or inconclusive.

SMILES	Sfp inh	JMJD2E inh	LMNA splice mod	miR-21 act	G9a block	ALDH1A1 inh
c1cc2c3c(cccc3c1)NC(c1ccc3c(c1)OCO3)N2	0	-	-	0	35µM	-
Cc1nc(CC(=O)Nc2ccc(C(N)=O)cc2)cs1	-	-	-	0	0	-
CCOc1ccc2cc(C3CC(c4ccco4)=NN3S(C)(=O)=O)c(=O)[nH]c2c1 (stereo not drawn)	22µM	?	-	0	-	-
COc1ccc(Cc2nc3ccc(C(=O)N(C)C(C)c4ccon4)cc3o2)cc1 (stereo not drawn)	0	-	-	0	0	-
CCn1c(O)c(C=Nc2ccccc2)sc1=O	0	?	?	0	0	?
COc1ccc(Cl)cc1-c1csc(N)n1	0	?	-	0	0[0.501 µM]	?
O=C(COc1ccc2c(c1)OCO2)Nc1cccc(F)c1	0	-	-	0	0	-
CCOc1ccc(C(=O)N2CC(=O)Nc3ccc(C)cc3C2c2ccc(F)cc2)cc1OCC (stereo not drawn)	-	-	-	0	0	-
CCc1ccc2oc(C(=O)Nc3ccccc3OC)cc(=O)c2c1	-	-	-	0	0	-
CCN(CC)CCNC(=O)c1cn(CC)c2cc(N3CCN(C)CC3)c(F)cc2c1=O	0	-	-	0	0[12.7 µM]	-
Cn1nccc1C(=O)Nc1sc2c(c1C#N)CCCC2	0	-	-	0	0	-
Cc1ccc(NC(=O)CCCn2c(=O)c3cccn3c3ccccc32)c(C)c1	-	-	?	0	0	-
Cc1cnc(C(=O)Nc2ccccc2-c2ccc(C)o2)cn1	50µM	0	0	0	?	0
COc1ccc(C2/C=C\CN(Cc3ccc(N(C)C)cc3)CC(=O)N2Cc2ccc(F)cc2)cc1 (stereo not drawn)	0	0	-	0	?	-
CC1CCC2(CC1)NC(=O)N(CC(=O)N1CCN(c3ccccc3)CC1)C2=O (stereo not drawn)	-	-	-	-	0	-
O=C1C(Nc2cccc(O)c2)=C(N2CCCCC2)C(=O)c2ccccc21	32µM	0	0	0	-	?
CN(C)c1ccc(N=Nc2ccccc2C(=O)OCC(=O)NCC2CCCCC2)cc1	?	0	?	0	7.9µM	0
Cc1nn(CCCC(=O)N2CCc3ccccc3C2)c(=O)c2cc3sccc3n12	0	0	0	0	79µM	0
O=[N+]([O-])c1cccc2ccc(/C=C/c3cccc(Br)c3)nc12	0	0	0	0	?	0
Oc1cc(O)c2c(c1)O[C@H](c1ccc(O)c(O)c1)[C@@H](O)C2	0	25µM	0	0	28µM!	?
CCOc1ccc(NC(=O)CSc2nc3cccnc3n2CCOC)cc1	0	0	0	0	0[12.7 µM]	28µM
O=c1cc(-c2ccccc2O)oc2c1ccc1ccccc12	0	0	-	-	-	0
CCc1c(O)nc(SCc2nc3ccccc3c(=O)[nH]2)[nH]c1=O	0	0	0	0	0	0
Cc1ccc(Cl)cc1N(C)C(=O)c1sc2nc3n(c(=O)c2c1C)CCCC3	-	-	0	0	13µM	-
COc1ccc2nc(Cl)c(C3CC(c4ccco4)=NN3C(=O)CCCC(=O)O)cc2c1 (stereo not drawn)	35µM	0	-	0	0	-
O=C(c1ccccc1)n1nc(-c2ccc(Cl)cc2)nc1NCc1ccco1	-	-	-	0	0	-
CCc1ccc2oc(-c3cc(NC(=O)C(C)C)cc(C)c3O)nc2c1	-	-	-	0	0	-
COc1ccc(-c2cn3ccccc3n2)cc1OC	89µM	?	0	0	0	?
O=C(O)CCCCCNC(=O)c1cccc(Br)c1	0	0	?	0	0	0
COc1cccc(/C=C2\SC(=S)N(N3C(=O)CCCC3=O)C2=O)c1	0	0	0	0	22.4µM	?
